An excerpt weighted towards active compounds, which were near 18% of everything screened.
CtBP-E1A blk: inhibitors of CtBP/E1A interaction; AlphaScreen GST-E1A/His-CtBP binding, 1536-well; stronger effect = lower value; activity change, % (no concentration beside the values); 340,000 compounds, 0.49% hits; AID 651724; in the data active means activity change below about -65%; inconclusive means mostly about -30% to -63%
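Steps: dispense buffer (Tris pH 8.0, NaCl 300 mM, TCEP 1 mM, BSA, Tween 20); add 5X protein mix (GST-E1A, His-CtBP, 125 nM each); pin 23 nL compound; 2 h at 37 °C, dark; add 5X beads (50 ug/mL); 1 h; read.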
IL-1B inflam inh: inhibitors of inflammasome signaling (IL-1 beta secretion); THP-1 LPS/ATP IL-1B secretion, AlphaLISA, 16 h; stronger effect = lower value; activity change, % at 57.5 µM; 360,000 compounds, 4.7% hits; AID 743279; in the data active means activity change below about -50%; inconclusive means mostly about -30% to -49%
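THP-1 cells pretreated 1 hr with compounds (up to 57.5 uM final), then stimulated with LPS (250 ng/mL final) plus ATP (1.25 mM final); secreted IL-1B measured by AlphaLISA after 16 hr, decreased signal indicating inhibition.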
TDP1 cell noCPT: qHTS for Inhibitors of human tyrosyl-DNA phosphodiesterase 1 (TDP1): qHTS in cells in absence of CPT; 420,000 compounds, 15% hits; DT40 Tdp1-/- hTDP1 cells, no CPT, ATP luminescence, 48 h; Potency, µM (highest dose often 46.2 µM), hits mostly inhibitors; further: nearly all actives have a fitted effect of over 55% in size
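Growth kinetics read by CellTiter-Glo luminescence after ≥48 hr at 37 °C. Cells: DT40 Tdp1-/- stably carrying human TDP1, 400 per well, compound exposure in the absence of CPT (DMSO vehicle).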
TDP1 cell CPT: DT40-hTDP1 cell growth loss with CPT. chicken DT40 Tdp1-/-;hTDP1 cells + 20 nM CPT, ATP luminescence, 48 h. Potency, µM (titrated, usually from 46.2 µM), hits mostly inhibitors. 420,000 compounds, 12% hits. AID 686979; further: nearly all actives have a fitted effect of over 55% in size
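Cell growth measured by CellTiter-Glo luminescence after a minimum 48 h, 37 C compound exposure with 20 nM CPT in Tdp1-knockout DT40 cells stably expressing hTDP1, seeded 400/well; qHTS titration format.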
Six1-Eya2 inh: blocks human Six1 binding to Eya2; AID 651725; AlphaScreen GST-Six1/His-Eya2 binding, biochemical; stronger effect = lower value; activity change, % (no concentration beside the values); 360,000 compounds, 0.56% hits; Q15475+O00167; in the data active means activity change below about -65%; inconclusive means mostly about -30% to -63%
Target sequence (O00167 whole entry, looked up): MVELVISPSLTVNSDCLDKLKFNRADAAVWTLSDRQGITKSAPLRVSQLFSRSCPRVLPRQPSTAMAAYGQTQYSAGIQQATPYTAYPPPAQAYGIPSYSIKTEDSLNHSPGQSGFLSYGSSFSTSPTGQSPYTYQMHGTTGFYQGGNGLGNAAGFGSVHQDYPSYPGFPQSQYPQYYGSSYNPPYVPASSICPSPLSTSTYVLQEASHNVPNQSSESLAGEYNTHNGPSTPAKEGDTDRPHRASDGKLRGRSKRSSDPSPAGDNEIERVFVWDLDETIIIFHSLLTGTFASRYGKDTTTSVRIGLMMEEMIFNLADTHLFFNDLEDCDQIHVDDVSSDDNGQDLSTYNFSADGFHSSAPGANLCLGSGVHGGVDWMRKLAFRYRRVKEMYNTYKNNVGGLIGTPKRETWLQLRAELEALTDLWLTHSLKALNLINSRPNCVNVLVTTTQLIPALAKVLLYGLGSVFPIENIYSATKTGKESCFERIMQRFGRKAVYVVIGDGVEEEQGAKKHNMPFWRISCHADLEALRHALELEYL
Target sequence (Q15475 whole entry, looked up): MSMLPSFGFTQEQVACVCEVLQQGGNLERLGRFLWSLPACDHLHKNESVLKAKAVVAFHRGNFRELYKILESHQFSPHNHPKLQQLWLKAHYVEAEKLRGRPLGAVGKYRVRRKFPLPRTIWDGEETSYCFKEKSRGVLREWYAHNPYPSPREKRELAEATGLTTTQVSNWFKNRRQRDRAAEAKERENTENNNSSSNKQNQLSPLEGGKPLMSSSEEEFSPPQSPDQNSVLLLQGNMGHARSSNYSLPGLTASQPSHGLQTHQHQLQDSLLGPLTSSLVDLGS
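Compounds are tested against tagged Six1 and Eya2 proteins bridged by glutathione donor and nickel acceptor beads; after a one-hour incubation at 37 °C without light, AlphaScreen emission is recorded.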
TDP1 inh: inhibitors of human tyrosyl-DNA phosphodiesterase TDP1; recombinant TDP1, AlphaScreen DNA substrate cleavage; Potency, µM (doses to about 130 µM), most hits filed as inhibitors; Q9NUW8; 350,000 compounds, 0.28% hits; further: nearly all actives have a fitted effect of over 40% in size
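Recombinant human Tdp1 (E. coli-expressed, 1 nM final) preincubated with compounds 15 min at room temperature, then 5'-biotin/3'-phosphotyrosine-FITC DNA substrate (15 nM final) added for 5 min. AlphaScreen beads (10 ug/ml final) added 10 min; cleavage lowers signal.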
Of the large screens only hits and unclear results are named; the others gave an inactive call. Unless noted, the call rests on the fitted dose curve; in most records, active means well fitted curve in the direction sought with a large enough effect; inconclusive means small, poorly fitted or top-dose-only effect, or another doubt; inactive means no such curve, though single readings can be large; an effect the other way counts as inactive or inconclusive.

O=C1CN(C(=O)c2ccccc2F)c2ccccc2N1	none
O=C(Oc1ccccc1)N1CCC2(CCCN(c3ccncc3)C2)CC1	TDP1 cell noCPT 14.6µM, TDP1 cell CPT 20.6µM (no result: CtBP-E1A blk, IL-1B inflam inh, Six1-Eya2 inh, TDP1 inh)
O=C(CC1C(=O)NCCN1Cc1ccc(Cl)c(F)c1)NCC1CCOCC1 (configuration not stated)	none (no result: CtBP-E1A blk, TDP1 inh)
Cc1cc(C)cc(-n2ncc3c2CCCC3NC(=O)c2ccccc2N2CCOCC2)c1 (configuration not stated)	TDP1 cell noCPT 16µM, TDP1 cell CPT inconclusive
CSc1cccc(N2C(=O)N(Cc3ccc([N+](=O)[O-])cc3)c3ccccc3S2(=O)=O)c1	none (no result: CtBP-E1A blk, IL-1B inflam inh, Six1-Eya2 inh)
CCOC(=O)C1Nc2ccccc2C2c3ccccc3CC12 (configuration not stated)	TDP1 cell noCPT 2.6µM, TDP1 cell CPT 21µM (no result: TDP1 inh)
O=C1c2ccccc2C(=O)c2c([N+](=O)[O-])ccc(O)c21	TDP1 cell noCPT 21µM (no result: TDP1 inh)
CCN(C(=O)c1ccc2c(c1)OCO2)C12CC3CC(CC(C3)C1)C2	TDP1 cell noCPT 23µM, TDP1 cell CPT inconclusive (no result: CtBP-E1A blk)
O=C(NC(=S)Nc1cccnc1Cl)c1ccc(Cl)cc1	none (no result: TDP1 inh)
O=c1[nH]c2cc([N+](=O)[O-])ccc2c2ccc([N+](=O)[O-])cc12	TDP1 cell noCPT 15µM, TDP1 cell CPT 9.2µM (no result: TDP1 inh)
COc1ccc(N2C(=O)C3C4C=CC(CC4)C3C2=O)c([N+](=O)[O-])c1 (configuration not stated)	TDP1 cell CPT inconclusive
O=C(NCCN1C(=O)S/C(=C\c2ccc(Cl)c(Cl)c2)C1=O)c1ccc2c(c1)C(=O)N(Cc1ccncc1)C2=O	IL-1B inflam inh inconclusive, TDP1 cell noCPT 12µM, TDP1 cell CPT 13µM
Cc1cccc(OCc2nnc(SCC(=O)N3CCN(c4ccccc4)CC3)o2)c1C	TDP1 cell noCPT 18.4µM, TDP1 cell CPT inconclusive
CCCc1cc(=O)c2c(O)cccc2o1	none
COc1cc2c(cc1OC)NC(=O)C2	none (no result: TDP1 inh)
COc1cc(CNn2c(C)n[nH]c2=S)cc(Cl)c1OCc1ccc(F)cc1	none
CC1(C)CC(NC(=O)C2CCCCC2)CC(C)(C)N1	none
O=S(=O)(c1ccc(NC(=S)N2CCOCC2)cc1)N1CCCCC1	TDP1 cell noCPT 15µM (no result: TDP1 inh)
O=C(NNC(=O)c1c(F)cccc1F)c1ccccc1OC(F)(F)F	none
COc1ccc(N2CCN(C(=O)NC34CC5CC(CC(C5)C3)C4)CC2)cc1	TDP1 cell noCPT 23.1µM, TDP1 cell CPT inconclusive
CC[C@H](C)[C@H](NC(=O)[C@H](Cc1ccc(O)cc1)NC(=O)[C@H](Cc1cnc[nH]1)NC(=O)[C@H](CCCNC(=N)N)NC(=O)[C@H](CC(C)C)NC(=O)[C@H](C)NC(=O)[C@H](CO)NC(=O)[C@H](Cc1ccc(O)cc1)NC(=O)[C@H](Cc1ccc(O)cc1)NC(=O)[C@H](CCCNC(=N)N)NC(=O)[C@H](C)NC(=O)[C@H](CC(C)C)NC(=O)[C@H](CC(=O)O)NC(=O)[C@H](CCC(=O)O)NC(=O)[C@H](C)NC(=O)[C@@H]1CCCN1C(=O)[C@H](C)NC(=O)[C@H](CC(=O)O)NC(=O)[C@H](CCC(=O)O)NC(=O)CNC(=O)[C@@H]1CCCN1C(=O)[C@H](CC(N)=O)NC(=O)[C@H](CC(=O)O)NC(=O)[C@@H]1CCCN1C(=O)[C@H](CCCCN)NC(=O)[C@@H](N)CO)C(=O)N[C@@H](CC(N)=O)C(=O)N[C@@H](CC(C)C)C(=O)N[C@H](C(=O)N[C@H](C(=O)N[C@@H](CCCNC(=N)N)C(=O)N[C@@H](CCC(N)=O)C(=O)N[C@@H](CCCNC(=N)N)C(=O)N[C@@H](Cc1ccc(O)cc1)C(N)=O)[C@@H](C)O)[C@@H](C)CC	none (no result: CtBP-E1A blk, IL-1B inflam inh, TDP1 cell noCPT, TDP1 cell CPT, Six1-Eya2 inh)
COC(=O)c1ccccc1NC(=S)NC(=O)c1ccc(C)cc1	TDP1 cell CPT inconclusive, Six1-Eya2 inh inconclusive
Cc1ccc(N2CC(C(=O)OCC(=O)c3c(N)n(CC(C)C)c(=O)n(C)c3=O)CC2=O)cc1 (configuration not stated)	TDP1 cell noCPT inconclusive (no result: TDP1 inh)
CCC1Nc2ncnc(N3CCCCC3)c2N(Cc2ccc(Cl)cc2)C1=O (configuration not stated)	TDP1 cell noCPT inconclusive, TDP1 cell CPT inconclusive
COc1ccc(-c2c(C)c3ccc(O)c(CN4CCCCC4C)c3oc2=O)cc1OC (configuration not stated)	TDP1 cell noCPT inconclusive, TDP1 cell CPT inconclusive (no result: CtBP-E1A blk, IL-1B inflam inh, Six1-Eya2 inh)
CCN(C(=O)c1cccc(S(=O)(=O)N(C)C)c1)C12CC3CC(CC(C3)C1)C2	TDP1 cell noCPT 12µM, TDP1 cell CPT 13µM (no result: TDP1 inh)
C#CCNC(=O)C1=C[C@@H](c2csc3ccccc23)[C@H](CCCO)[C@@H](OCC)O1	none
O=[N+]([O-])c1ccc(CN2CCN(c3ccc([N+](=O)[O-])cc3)CC2)cc1	IL-1B inflam inh -53.6, TDP1 cell noCPT 18.4µM, TDP1 cell CPT inconclusive (no result: TDP1 inh)
O=C(CSc1nc2ccccc2c(=O)n1CCCN1CCOCC1)Nc1ccc(F)c(Cl)c1	IL-1B inflam inh inconclusive, TDP1 cell noCPT inconclusive, TDP1 cell CPT inconclusive
O=c1c2ccccc2nc(/C=C/c2c[nH]c3ccccc23)n1-c1ccc([N+](=O)[O-])cc1	TDP1 cell noCPT inconclusive, TDP1 cell CPT 10.3µM
O=C(OCc1ccccc1)N1CCC2CC1c1cc(Cl)ccc12 (configuration not stated)	IL-1B inflam inh inconclusive, TDP1 cell noCPT inconclusive, TDP1 cell CPT inconclusive (no result: TDP1 inh)
COc1ccc(/C=C/C(=O)Nc2nc3n(n2)C(c2ccccc2)C=C(c2ccccc2)N3)cc1 (configuration not stated)	TDP1 cell noCPT 5.8µM, TDP1 cell CPT 7.3µM (no result: CtBP-E1A blk, IL-1B inflam inh, Six1-Eya2 inh, TDP1 inh)
CCC1Nc2ncnc(N3CCc4ccccc4C3)c2N(Cc2ccc(Cl)cc2)C1=O (configuration not stated)	TDP1 cell noCPT inconclusive, TDP1 cell CPT 21µM
CCOC(=O)COc1cccc2c(=O)n(CC(N)=O)ccc12	IL-1B inflam inh -57.9 (no result: TDP1 inh)
Cc1ccc(Nc2c([N+](=O)[O-])cc(C(=O)N3CC(=O)Nc4ccccc43)cc2[N+](=O)[O-])c(C)c1	CtBP-E1A blk inconclusive, TDP1 cell noCPT inconclusive, TDP1 cell CPT 14.6µM, Six1-Eya2 inh inconclusive
COc1ccc(NC(=O)c2cc(C3CCCCN3C(=O)c3ccccc3)on2)c(C)c1 (configuration not stated)	TDP1 cell noCPT 9.2µM, TDP1 cell CPT 18.4µM (no result: TDP1 inh)
CCOC(=O)c1c(C)oc2nc(C)nc(N3CCN(c4cc(Cl)ccc4C)CC3)c12	TDP1 cell noCPT 21µM, TDP1 cell CPT 4.6µM (no result: CtBP-E1A blk, IL-1B inflam inh, Six1-Eya2 inh)
